Data published in the supplement of paper PMC7380943.

What was measured:
[1] = system: CLZ3 (HCA2 human fibroblast dual HR-NHEJ reporter); test: NHEJ repair efficiency (GFP+ cells) relative to control (log10 fold); higher = more non-homologous end joining; conditions: 5 µM; doxycycline 0.5 ug/mL
[2] = system: CLZ3 (HCA2 human fibroblast dual HR-NHEJ reporter); test: HR repair efficiency (tdTomato+ cells) relative to control (log10 fold); higher = more homologous recombination; conditions: 5 µM; doxycycline 0.5 ug/mL
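For HR repair efficiency (tdTomato+ cells) relative to control in this document: compound given one day before doxycycline, which switches on I-SceI endonuclease expression to create double-strand breaks within the integrated reporter.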
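For NHEJ repair efficiency (GFP+ cells) relative to control in this document: compound given one day ahead of doxycycline, which switches on I-SceI endonuclease to cut the chromosomally integrated reporter and create DSBs.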

Structure (SMILES) | NHEJ repair efficiency (log10) [1] | HR repair efficiency (log10) [2]
C[C@@H]1O[C@@H](Oc2cc(O)c3c(=O)c(O[C@@H]4O[C@@H](C)[C@H](O)[C@@H](O)[C@H]4O)c(-c4ccc(O)cc4)oc3c2)[C@H](O)[C@H](O)[C@H]1O [Kaempferitrin] | 0.0262 | 0.0294
O=c1cc(-c2ccc(O)cc2)oc2c([C@@H]3O[C@H](CO)[C@@H](O)[C@H](O)[C@H]3O)c(O)c([C@@H]3OC[C@H](O)[C@H](O)[C@H]3O)c(O)c12 [Isoschaftoside] | -0.0804 | 0.0575
CCCOC(=O)c1cc(O)c(O)c(O)c1 [Propyl gallate] | -0.0069 | 0.0457
C[C@H]1CC[C@@]2(OC1)O[C@H]1C[C@H]3[C@@H]4CC[C@@H]5C[C@@H](O)CC[C@]5(C)[C@H]4CC[C@]3(C)[C@H]1[C@@H]2C [Sarsasapogenin] | -0.068 | 0.0364
OC[C@H]1O[C@@H](Oc2ccc(O)cc2)[C@H](O)[C@@H](O)[C@@H]1O [Arbutin] | -0.0725 | 0.0689
COc1cc(O)c2c(=O)c(O[C@@H]3O[C@H](CO)[C@@H](O)[C@H](O)[C@H]3O)c(-c3ccc(O[C@@H]4O[C@H](CO)[C@@H](O)[C@H](O)[C@H]4O)cc3)oc2c1 [Complanatoside] | -0.0413 | -0.0658
C/C1=C/CC[C@H](C)C(=O)C[C@@H](C(C)C)C(=O)C1 [Curdione] | -0.0258 | 0.0177
CCCCC[C@H](O)CC(=O)CCc1ccc(O)c(OC)c1 [6-Gingerol] | -0.0809 | 0.0839
C=C1C[C@@]2(O)O[C@@]3(C[C@H]2C(C)C)[C@@H](C)CC[C@@H]13 [Curcumol] | -0.0784 | 0.163
